# ChEMBL document CHEMBL4513216, “Probing the Open Global Health Chemical Diversity Library for Multistage-Active Starting Points for Next-Generation Antimalarials” (ACS Infect Dis, 2020)
# The campaign covered roughly 69,000 compounds. About 8,600 (12%) showed an effect of 50% or more. Shown is part of a subset that was picked to be rich in strong results.
# Test system: Plasmodium berghei
# Experiment: Screen against P. berghei liver stage (PbLuc), transformed with Luciferase, at 10uM
# Format: functional, HepG2
# Details: tested at 10 uM
row,SMILES,INHIBITION [%]
1,O=C(NCC1CC1)[C@H]1C[C@@H]2CCN(Cc3nccs3)C[C@@H]2O1,25
2,O=C1CCC2(CCOC2)CN1Cc1nc2ccc(Cl)cc2[nH]1 (stereo not given),27.9
3,Cc1occc1C(=O)N1CCC[C@]2(C[C@@H](OCc3ccccn3)CO2)C1,22.9
4,COCCCNC(=O)CN(C)C(C)c1nc(C(C)C)no1 (stereo not given),59.3
5,O=C(NCCNc1ncccn1)N1CCN(C2CCCC2)CC1,21.6
6,O=C(COc1cccc2c1CCC2=O)NCc1ccccc1F,1.58
7,CCN(CC)C(=O)Cn1cc(-c2nc(C(C)C)no2)nn1,-18.1
8,O=C(NC[C@H]1CCCO1)c1ccc(S(=O)(=O)N2C[C@H]3C[C@@H]2CN3)cc1,30.7
9,O=C(COc1ccccc1)N1CCC[C@]2(C[C@@H](OCC3CC3)CO2)C1,27.6
10,CN(Cc1ccco1)C1CCC12CCN(C(=O)c1ccnnc1)CC2 (stereo not given),-39.3
11,Cc1cc(N)nc(C2(C)CCCN2C(=O)Cc2ccc(F)cc2)n1 (stereo not given),29.2
12,CN1CC(=O)N(c2cnn(C)c2)CC12CCN(Cc1cccs1)C2 (stereo not given),7.31
13,Cc1cccc(CN2CCc3c(COCC(=O)N(C)C)nn(C)c3C2)n1,76.2
14,COc1ccc(C2CCCN2C(=O)NCCNc2ccccn2)cc1 (stereo not given),-21.2
15,COc1c(C)cnc(CNCC(C)C)c1C,11.95
16,CC(=O)N1CCC1c1cc(N2CCSCC2)nc(C)n1 (stereo not given),29.5
17,Cc1ccsc1CN1CC[C@H]2OCC[C@@]2(C(=O)N2CCCO2)C1,37.2
18,CCOc1cc(C(=O)N2CCN(C)CC2)cc2occc12,44.1
19,CSc1ccccc1C(=O)N1CCN(C)C2(CCC(=O)N(C)CC2)C1 (stereo not given),46.7
20,CCc1nc(C2CCCN2Cc2nnc(C3CC3)o2)no1 (stereo not given),-5
21,Cc1nccc(C2CCCCN2Cc2ccccc2)n1 (stereo not given),20.8
22,c1cc(CN2CCOC[C@H]2c2nc(-c3ccncc3)c[nH]2)ccn1,-7.59
23,CSCc1ccc(N2CCN(c3ccc(Cl)cn3)CC2)nc1,38.3
24,CS(=O)(=O)N1CC[C@H]2C[C@@H](C(=O)N3CCOCC3)O[C@@H]2C1,25.4
25,CC(=O)N(C)CC(=O)Nc1cnc(-n2ccnc2C)nc1,95.9
26,Cn1c(CN2CCOCC2)nnc1C1CCN(C(=O)C2CCCC2)CC1,50.1
27,Cc1occc(=O)c1OCc1noc(C(=O)NC(C)C)n1,42.8

row,SMILES,INHIBITION [%]
1,CN(C)C(=O)N1CCC2(CC1)CN(Cc1ccccn1)C(=O)CO2,30.4
2,CN1CCCC(c2cccc(CCC(=O)NCC3(C)COC3)n2)C1 (stereo not given),13
3,N#CC1(C(=O)N2CCOC(c3ccc(F)cc3)C2)CCCCC1 (stereo not given),-14.2
4,Cc1nc(C(=O)N2CCCC2c2cncc(CN3CCCC3)n2)co1 (stereo not given),-33.6
5,O=C(CO)N1C[C@H]2CN(Cc3cccc(F)c3)C(=O)[C@H]2C1,40.4
6,COCC(=O)NCc1cc(=O)n2c(n1)CN(CC1CCOC1)CCC2 (stereo not given),37.5
7,Cc1nn(C)c2c(N(C)Cc3ccco3)nc(C3CC3)nc12,19.7
8,Cc1cc(C)cc(N2CCN(C(=O)CCN3C[C@H]4CC[C@@H]3C4)CC2=O)c1,22.1
9,Cc1ccc(CN2Cc3ccccc3OC3(CCC(CO)CC3)C2)o1 (stereo not given),44.1
10,CN(C)S(=O)(=O)N1CCN(Cc2ccnc(N3CCCC3)n2)CC1,7.52
11,CC(Cn1cncn1)NC(=O)c1cn(Cc2ccccc2F)nn1 (stereo not given),68.8
12,COCCC1COC2(CCN(C(=O)c3cccn3C)CC2)C1 (stereo not given),20.6
13,Cc1ncc(CN2CCC(n3cc(-c4ccc(F)cc4)nn3)CC2)cn1,53.8
14,Cn1cc(CN2CCCC23CCN(C(=O)c2ccncc2)CC3)cn1,36.4
15,Cc1cc(C(=O)NCc2ccc(F)cc2)nc(C2CCCN2C)n1 (stereo not given),-3.31
16,Cc1csc(C(=O)N2CC(S(=O)(=O)C3CCCCC3)C2)c1,75.2
17,NC(=O)c1nc(COc2ccc3c(c2)OCO3)no1,-83.7
18,Cc1ncsc1C(=O)N1CCCC1c1c(C)nn(C)c1C (stereo not given),16.6
19,CNC(=O)N1CCN(C(=O)N(C)C)CC2(CC(=O)N(C)C2)C1 (stereo not given),26.3
20,CCCN(C(=O)c1ccccn1)c1nc2c(s1)CCc1c-2cnn1C,63.1
21,O=c1ccc(S(=O)(=O)N2CCCC2)cn1CC1CCCCO1 (stereo not given),-15
22,CC(C)N(CCNC(=O)c1ccc(S(=O)(=O)NC2CC2)cc1)C(C)C,19.2
23,O=C(C1CC1)N1CC[C@H]2C(=O)N(c3ccsc3)CCO[C@H]2C1,33
24,CC(C)c1nnc2ccc(N3CCCC(C(=O)Nc4nccs4)C3)nn12 (stereo not given),29
25,CC(=O)N[C@@H]1CN(C(=O)Cc2coc3cc(C)ccc23)C[C@H]1O,-5.8
26,COc1ccccc1C1CNC(=O)c2nc(-c3ncc[nH]3)[nH]c2C1 (stereo not given),1.81
27,COc1cc(F)ccc1C(C(=O)O)N(C)CCN1CCCC1 (stereo not given),40.9

row,SMILES,INHIBITION [%]
1,COc1cccc(-c2noc3c2CN(c2nc(C)ncc2C)CC3)c1,80
2,COc1ncc(CN2CCCC2c2[nH]ncc2C(=O)N(C)C)cn1 (stereo not given),3.48
3,O=C(c1ccccn1)N1C[C@H]2CC[C@@H](C1)N(C(=O)CCC1CCCC1)C2,-36.6
4,Cc1nc(COC[C@H]2CC[C@H]3NCC[C@H]3O2)cs1,51.2
5,CC(=O)N1CCC2(CC1)CN(CC1CC1)c1ccc(F)cc12,37.6
6,Cc1cc(=O)n2ncnc2n1CC(O)c1ccccc1 (stereo not given),62.9
7,CCCc1noc(CCC(=O)N2CCCCC2Cn2cc(C)cn2)n1 (stereo not given),28.3
8,Cc1nn(C)c(C)c1S(=O)(=O)NCC(C)(O)c1ccc2c(c1)OCO2 (stereo not given),34.3
9,CC(C)=CCCC(C)CN1CCC(n2cc(CO)nn2)CC1 (stereo not given),-109
10,CCN1CCCC1CNCc1cc2ccccc2[nH]c1=O (stereo not given),-61.5
11,CC1CN(C(=O)CN(Cc2ccccc2Cl)C2CCCC2)CCO1 (stereo not given),-0.219
12,NC(=O)C1CCN(Cc2csc(-c3ncccn3)n2)CC1,55.05
13,Cc1ccc(CN2CC[C@H]3[C@H](CO[C@H]3CN(C)C)C2)o1,13.1
14,CC(=O)N1CCCC(c2ccnc(Nc3cnccn3)c2)C1 (stereo not given),-9
15,Cn1cc(CCNCC2CNc3ccnn3C2)cn1 (stereo not given),71.4
16,COc1cccc(CN2CCN(Cc3ccc4nonc4c3)CC2=O)c1,24.9
17,Cc1cc(F)cc(NC(=O)N(C)CC(C)(CO)CO)c1,-31.38
18,CN(CCCO)Cc1cc(Cl)ccc1OCC(O)CN1CCCCCC1 (stereo not given),-50.7
19,CCCc1noc(C(C)S(=O)(=O)Cc2nc(C3CC3)no2)n1 (stereo not given),22.2
20,COc1ccc(C(C)NCc2cscn2)cc1Cn1cccn1 (stereo not given),41.4
21,CCN1C[C@@H]2CN(C(=O)C3CC=CC3)C[C@@H]2C1=O,15.7
22,COc1c(C2CCCN2C(=O)c2ccc(N(C)C)nn2)c(C)nn1C (stereo not given),-57.4
23,COC1CC2(CCN(Cc3ccc4c(c3)OCO4)CC2)C1,37.4
24,COc1ccc2oc(-c3cn(C)nc3C)c(O)c(=O)c2c1,8.49
25,CC(C)CCN1C[C@@H]2C[C@H](C(=O)NCC(C)C)[C@H](C1)O2,61.3
26,Cc1n[nH]c2c1C(c1ccncc1)SCC(=O)N2 (stereo not given),23.5
27,CC(=O)c1c(F)cccc1N1CCC(NS(=O)(=O)c2ccccc2)CC1,78

row,SMILES,INHIBITION [%]
1,CN(C)C(=O)N1CCC2(CCCN(Cc3cnn(C)c3)C2)C1 (stereo not given),52.9
2,Cc1noc([C@@H]2CC[C@@H]3[C@@H](CCN3c3nnc(C)s3)O2)n1,50.4
3,CC(C)c1nc(C2CCCN(C(=O)c3cccc4c3OCO4)C2)no1 (stereo not given),42
4,C[C@@H]1CN(CC(C)(C)N2CCCCC2)CC[C@@]1(O)C1CC1,71.3
5,COc1c(CNC(c2cccc(F)c2)c2nccn2C)c(C)nn1C (stereo not given),-16.8
6,CC(C)c1cc(NC(=O)Cn2cnc3ccccc3c2=O)[nH]n1,-27.4
7,CN(C)CCOCc1cncc2c1CCN(C1CCOCC1)C2,12.6
8,CNC(=O)[C@@]12CCO[C@@H]1CCN(Cc1ccc3c(c1)OCO3)C2,3.69
9,O=C(c1ncccc1O)N1CCN(Cc2ccco2)C(CCO)C1 (stereo not given),17
10,O=c1cc(CN2CC[C@@]3(O)CCCC[C@H]3C2)c2cccc3c2n1CCC3,42.1
11,Cc1cccc(CN2CCc3[nH]nc(C(=O)N(C)C)c3C2)n1,-45.5
12,COC(=O)C1CCN(C(=O)Cn2nc(C)nc2-c2ccccc2)CC1,-3.48
13,CNCc1cnc(Nc2ccccc2)nc1,39.9
14,COC(=O)c1cccc(C(=O)N2CCN(c3ccc(OC)cc3)CC2)n1,5.51
15,CCOC(=O)c1sc(NC(=O)C(C)(C)C)c(C#N)c1C,-43.6
16,Cc1cncc(C(=O)N2CCN(c3cnn(C)c(=O)c3)CC2)c1,-5.52
17,CC(=O)N1N=C(c2ccco2)OC1C(=O)N(C)CCc1ccccc1 (stereo not given),24.3
18,O=C1N(CC2CC2)CCC12CCN(CC1CC1)CC2,21.7
19,CN(C)CCN(Cc1ccc(Cl)cc1)C(=O)c1cc[nH]n1,10
20,CCn1cc(CN2CCC(NS(C)(=O)=O)CC2)cc1C#N,62.4
21,Cc1ccc(CN(Cc2ccccn2)C(=O)[C@H]2CC[C@@H](N)C2)s1,60.8
22,Cc1nc(C)n(CC2CN(Cc3ccc4c(c3)OCCO4)CCO2)n1 (stereo not given),1.78
23,COc1ccc2[nH]c(=O)c(CN(C)CCN3CCCC3)cc2c1,63.9
24,Cc1ccnn1CCC(=O)N1C[C@@H]2CC[C@H]1CN(CC(=O)N(C)C)C2,55.6
